# Screens deposited in PubChem by several laboratories.
# PAFAH2 inh: inhibitors of human PAFAH2 | Q99487 | recombinant PAFAH2, FP-rhodamine activity probe, fluorescence polarization | inhibition, % at 3.39 µM | actives 0.99% (n = 340,000) | AID 492956;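 active = inhibition above the mean over all tested compounds plus 3 SD, cut at about 30% in these data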;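 note: inhibitors block probe labeling of enzyme so polarization drops; 0% = enzyme with DMSO and 100% = wells lacking PAFAH2 protein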
# pPAFAH FP inh: inhibitors of human plasma PAF acetylhydrolase (pPAFAH); Q13093; recombinant pPAFAH, FP-rhodamine probe fluorescence polarization; inhibition, % at 3.39 µM; actives 1.5% (n = 330,000); AID 463082;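 active = inhibition above the mean inhibition across the screen plus 3 SD, cut at about 25% in these data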;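 note: inhibitors block binding of the rhodamine activity-based probe so polarization drops; 0% = enzyme with DMSO and 100% = wells lacking pPAFAH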
# PAFAH1B3 inh: inhibitors of human PAFAH1B3. recombinant PAFAH1B3, FP-rhodamine probe, fluorescence polarization. Q15102. actives 0.28% (n = 340,000). AID 492972. inhibition, % at 3.39 µM;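 active = inhibition above the screen-wide average of all tested compounds plus 3 SD, cut at about 25% in these data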;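 note: 0% = enzyme with DMSO only and 100% = wells lacking PAFAH1B3 protein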
# Target sequence (Q15102 whole entry, looked up): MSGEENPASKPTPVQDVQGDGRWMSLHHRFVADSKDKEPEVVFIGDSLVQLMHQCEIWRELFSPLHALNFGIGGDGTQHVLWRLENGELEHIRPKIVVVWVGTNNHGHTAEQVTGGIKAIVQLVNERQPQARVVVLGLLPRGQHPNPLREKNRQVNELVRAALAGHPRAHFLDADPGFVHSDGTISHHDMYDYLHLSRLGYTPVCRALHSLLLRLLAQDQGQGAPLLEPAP
# PfM18AAP inh: PfM18AAP enzyme inhibition; recombinant PfM18AAP, H-Glu-NHMec fluorogenic cleavage; inhibition, % at 7.35 µM; actives 1.2% (n = 290,000);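 active = inhibition above the campaign mean inhibition over all tested compounds plus 3 SD, cut at about 28% in these data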;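 note: 0% = plate median of test compound wells and 100% = 2 mM ZnCl2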
# DSG3 Ab inh: inhibitors of pemphigus antibody binding to human desmoglein-3 | P32926 | DSG3-coupled beads, scFv-anti-DSG3-GFP binding, flow cytometry; hits give low values | binding (percent of control), % at 10 µM | actives 0.48% (n = 310,000) | AID 588358;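 active = binding more than 3 SD below its plate's average and above zero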;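 note: hits lower antibody fragment binding to DSG3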
# PAFAH1B2 FP inh: inhibitors of human PAFAH1B2; recombinant PAFAH1B2, FP-rhodamine activity probe, fluorescence polarization; AID 492953; P68402; inhibition, % at 3.39 µM; actives 1.2% (n = 340,000);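 active = inhibition above the mean of all tested compounds plus 3 SD, cut at about 24% in these data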;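 note: 0% = enzyme with DMSO and 100% = wells lacking PAFAH1B2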
# Target sequence (P68402 whole entry, looked up): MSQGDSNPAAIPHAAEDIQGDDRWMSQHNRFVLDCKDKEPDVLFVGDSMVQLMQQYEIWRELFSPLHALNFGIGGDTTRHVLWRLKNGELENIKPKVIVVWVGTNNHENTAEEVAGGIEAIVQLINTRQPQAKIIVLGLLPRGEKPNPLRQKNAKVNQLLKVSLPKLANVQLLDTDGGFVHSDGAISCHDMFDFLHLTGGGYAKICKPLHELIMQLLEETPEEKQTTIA
# * marks the source's active call; other numbers are inactive results; · = no result shown; ! = not confirmed by another sample. The list is not random: actives were taken first. Their share in the collection is about 3.8%.
SMILES,PAFAH2 inh,pPAFAH FP inh,PAFAH1B3 inh,PfM18AAP inh,DSG3 Ab inh,PAFAH1B2 FP inh
O=C(CCC(=O)N1CCOc2ccc(Cl)cc21)N1CCC2(CC1)OCCO2,3,7,10,0,104,3
CC(=O)OC1C=CC2[C@H]3Cc4ccc(O)c5c4[C@@]2(CCN3C)C1O5 (stereo partly specified),2,3,2,·,103,-2
C#C[C@]1(O)CCC2C3C(=O)C=C4C(Cl)=CCC[C@]4(C)C3CC[C@@]21C (stereo partly specified),7,·,-4,·,113,2
Clc1ccc(CCC(Cn2ccnc2)Sc2c(Cl)cccc2Cl)cc1 (stereo unspecified),1,7,-3,·,117,10
O=S(=O)(NC1CCCCCCC1)OCC(Cl)(Cl)Cl,7,29*,-5,7,103,48*
CC12CCC3C(CCC4(O)CC(O)CCC34C=NO)C1(O)CCC2C1=COC(=O)C1 (stereo unspecified),-1,·,10,·,85,6
CC(C)(C)c1ccc(S(=O)(=O)N2CC3CC(C2)c2cccc(=O)n2C3)cc1 (stereo unspecified),8,4,11,2,99,26*
C=CCN1C(=O)NC(=O)/C(=C/c2cccn2C)C1=O,2,4,2,1,95,7
O=c1[nH]c(=O)n(Cc2ccccc2)c(O)c1/C=C1\C=Nc2ccccc21,12,-3,0,9,96,13
O=c1[nH]c(=S)n(-c2ccccc2F)c(O)c1C=Nc1ccc(N2CCOCC2)cc1,33*,29*,1,18,114,8
CC1OC(OC2C=C3CCC4C(CCC5(C)C(c6ccc(=O)oc6)CCC45O)C3(C)CC2)C(O)C(OC2OC(CO)C(O)C(O)C2O)C1O (stereo unspecified),-10,·,8,·,96,-3
CCOC(=O)c1c(N)n(CCN2CCCCC2)c2nc3ccccc3nc12,8,-1,-6,-2,103,2
CCCCn1c(C)c(C(=O)OCC)c2c(CN3CCCC3)c(O)ccc21,5,27*,-7,27,99,-5
CS(=O)(=O)c1ccc(C2=C(CNC(=O)c3nccs3)[C@H]3CC[C@@H](C2)N3Cc2ccco2)cc1,·,·,·,·,104,·
O=C(Cc1ccccc1)NC(Cc1ccc(Cl)cc1)C(=O)O (stereo unspecified),-4,0,5,-10,96,38*
CCC(C)c1ccc(N2C(=O)NC(=O)/C(=C/c3cccn3CCOc3ccc(C)cc3)C2=O)cc1 (stereo unspecified),25,28*,5,-1,106,17
S=P(NCCSCc1ccccc1)(N1CC1)N1CC1,1,·,7,·,92,13
COc1cccc2c1C(=O)c1c(O)c3c(c(O)c1C2=O)CC(O)(C(C)=NO)CC3OC1CC(N)C(O)C(C)O1 (stereo unspecified),42*,·,30*,·,93,45*
C[N+](C)(C)CC(=O)Nc1ccc(Cl)cc1C(=O)c1ccccc1,3,-6,12,1,101,2
CC(N)Cc1c[nH]c2c1ccc1ccccc12 (stereo unspecified),2,3,4,30*,95,8
O=C(NC1(C(F)(F)F)Oc2ccc(Cl)cc2O1)N1CCC2(CC1)OCCO2 (stereo unspecified),-2,1,0,98*,100,6
O=C(c1ccc(N2CCCCCC2)c([N+](=O)[O-])c1)N1CCC2(CC1)OCCO2,11,33*,9,4,·,4
N#CC1c2ccccc2-n2nncc2CN1Cc1cc(Cl)cc(Cl)c1 (stereo unspecified),-1,·,1,·,98,2
O=C(O)CCn1cc(C=C2C(=O)NC(=O)NC2=O)c(-c2ccc(Br)cc2)n1,-4,11,6,-3,102,33*
COC(=O)C1=C(c2cc3ccccc3s2)C[C@@H]2CC[C@H]1N2C(=O)NCc1ccc(C(F)(F)F)cc1,-7,1,-7,·,102,-2
SMILES,PAFAH2 inh,pPAFAH FP inh,PAFAH1B3 inh,PfM18AAP inh,DSG3 Ab inh,PAFAH1B2 FP inh
Cc1c(C(=O)O)cc(-c2ccccc2)n1Cc1ccccc1,1,4,5,2,107,28*
C=C[C@@H]1C[C@@]1(C)[C@@H](NP(=O)(c1ccccc1)c1ccccc1)c1ccccc1,6,5,8,2,102,41*
O=C1CC23c4ccccc4N4C(=O)CC5OCC=C6CN1C2CC6C5C43 (stereo unspecified),6,·,9,·,89,8
CN[C@H]1C[C@H]2O[C@@](C)([C@H]1OC)n1c3ccccc3c3c4c(c5c6ccccc6n2c5c31)C(=O)NC4,·,40*,·,1,·,·
COc1ccc(OC(=O)N(C)C[C@@H]2OCc3ccccc3-c3c(n(C)c4ccccc34)C(=O)N([C@H](C)CO)C[C@@H]2C)cc1,·,·,·,·,103,·
Cc1ccccc1N1C(=O)NC(=O)/C(=C/c2ccc(N3CCOCC3)o2)C1=O,-7,-10,4,10,113,-3
CC(C)CC(N(C)C)C1(c2ccc(Cl)cc2)CCC1 (stereo unspecified),-4,-4,3,·,79*!,-1
CCN(CC)C(=O)c1ccc2c(c1)C1C=CCC1C(C(=O)O)N2 (stereo unspecified),40*,·,40*,19,92,20
O=C1Nc2ccccc2Oc2ccccc21,·,·,·,·,100,·
O=S(=O)(c1ccc(Cl)cc1)c1ccc(Cl)cc1,4,-2,10,·,103,66*
O=C1NC(=S)SC1=Cc1ccc(N(CCCl)CCCl)cc1,9,·,6,·,97,28*
O=C(c1ccco1)c1cn(Cc2ccccc2)c2ccccc12,3,30*,-2,2,108,-5
S=C(NCCc1ccccc1)N1Cc2ccccc2-n2nncc2C1,·,·,·,·,101,·
CCCCn1c(N)c(C(=O)NCCN2CCOCC2)c2nc3ccccc3nc21,-4,10,-4,15,102,1
Cc1cc2c(C(C)C)c(O)c(O)c(C=O)c2c(O)c1-c1c(C)cc2c(C(C)C)c(O)c(O)c(C=O)c2c1O,·,·,·,32*,·,·
O=C1NC(=O)C(=Cc2ccc(SC3CCCCC3)o2)C(=O)N1,45*,12,13,18,95,88*
COc1c(O)cc2c(c1OC)-c1ccc(SC)c(=O)cc1C(NC(C)=O)CC2 (stereo unspecified),0,·,0,·,84,1
O=c1[nH]c(=S)n(Cc2ccc(F)cc2)c(O)c1C=NCCCn1ccnc1,-16,3,-2,-4,118,30*
O=C(O)c1ccc2c(c1)C1C(Cl)C(Sc3ccccc3[N+](=O)[O-])CC1C(c1cccc([N+](=O)[O-])c1)N2 (stereo unspecified),52*,·,41*,27,94,24
O=c1[nH]c(=S)n(Cc2ccc(F)cc2)c(O)c1/C=N/N1CCCCCC1,-3,0,0,0,93,33*
CN1C(=O)C(=Cc2ccc(-c3cccc(Cl)c3)o2)C(=O)N(C)C1=O,·,12,·,-2,·,·
O=C1NC(=O)N(CCNc2ncc(C(F)(F)F)cc2Cl)C(=O)C1Cc1ccc(Cl)cc1 (stereo unspecified),2,7,13,4,88,29*
O=C(N/N=C/c1c(O)n(Cc2ccc(F)cc2)c(=S)[nH]c1=O)c1ccncc1,-7,16,-9,5,·,42*
C[C@]12CC[C@@H](O)CC1=CC(=O)C1C2CC[C@]2(C)C(=O)[C@H](O)CC12 (stereo partly specified),·,·,·,·,112,·
O=C(c1ccccc1)N1CCC2(CC1)OCCO2,-3,-4,3,5,111,3
O=C1NC(c2cccnc2)Nc2sc3c(c21)CCCC3 (stereo unspecified),4,8,2,31*,105,3
